Screening data deposited in PubChem by National Center for Advancing Translational Sciences (NCATS).
Hits are enriched below; roughly 11% of the tested compounds scored in any of these assays.
L3MBTL1 inh – qHTS Assay for the Inhibitors of L3MBTL1; Lethal(3)malignant brain tumor-like protein 1 (Homo sapiens), Q9Y468; AlphaScreen L3MBTL1–H3K9me1 peptide binding; Potency, µM (top dose mostly 57.1 µM), inactives show at the highest dose activity, negative = inhibition, usual class: inhibitors; 230,000 tested, 0.66% active; AID 485360, 2010; further: potency means the concentration at half of the fitted maximal effect; on the % scale 0 is the no-effect control and ±100 the full control effect; nearly all actives have a fitted effect of over 60% in size
Target sequence (Q9Y468 whole entry, looked up): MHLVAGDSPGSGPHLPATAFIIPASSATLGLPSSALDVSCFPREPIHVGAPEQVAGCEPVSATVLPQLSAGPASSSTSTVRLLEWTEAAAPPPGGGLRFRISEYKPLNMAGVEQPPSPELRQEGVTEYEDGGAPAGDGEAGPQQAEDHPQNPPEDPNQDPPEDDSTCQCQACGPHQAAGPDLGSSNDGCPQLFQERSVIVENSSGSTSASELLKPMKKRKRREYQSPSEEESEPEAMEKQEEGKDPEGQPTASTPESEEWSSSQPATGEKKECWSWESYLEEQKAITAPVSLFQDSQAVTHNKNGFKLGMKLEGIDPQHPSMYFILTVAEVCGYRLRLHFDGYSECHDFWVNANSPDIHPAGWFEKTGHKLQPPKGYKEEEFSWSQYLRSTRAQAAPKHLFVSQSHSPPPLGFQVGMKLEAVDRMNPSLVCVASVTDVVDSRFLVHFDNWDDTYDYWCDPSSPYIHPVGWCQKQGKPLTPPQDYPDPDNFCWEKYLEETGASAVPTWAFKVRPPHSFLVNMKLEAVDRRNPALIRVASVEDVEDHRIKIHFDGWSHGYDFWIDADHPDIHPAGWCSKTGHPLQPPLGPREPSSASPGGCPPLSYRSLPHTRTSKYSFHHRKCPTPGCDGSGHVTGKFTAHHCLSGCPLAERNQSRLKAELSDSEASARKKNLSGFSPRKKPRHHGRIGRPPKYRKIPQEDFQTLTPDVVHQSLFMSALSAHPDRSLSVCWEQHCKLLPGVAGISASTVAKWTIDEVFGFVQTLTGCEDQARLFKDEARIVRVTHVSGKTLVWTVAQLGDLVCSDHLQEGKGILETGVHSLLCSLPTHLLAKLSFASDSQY
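Read-out is AlphaScreen signal from streptavidin donor and nickel chelate acceptor beads (10 ug/mL final each) bridging L3MBTL1 (50 nM) and biotinylated K9-monomethylated H3(1-15) peptide (75 nM), after 30 min compound exposure at room temperature.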
G9a inh – qHTS Assay for Inhibitors of Histone Lysine Methyltransferase G9a. Histone-lysine N-methyltransferase EHMT2 (Homo sapiens), Q96KQ7. Potency, µM (series often up to 102 µM), inactives show top-dose activity, negative = inhibition, actives largely listed as inhibitors. G9a H3K9 monomethylation, AlphaScreen, 2 h. 350,000 tested, 8.8% active; further: potency means the concentration at half of the fitted maximal effect; on the % scale 0 is the no-effect control and ±100 the full control effect; nearly all actives have a fitted effect of over 75% in size
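Using a bead-based AlphaScreen, monomethylated H3K9 product from 2 h room-temperature reactions (G9a 20 nM, peptide 500 nM, SAM 20 uM) was detected with 0.5 ug/mL rabbit anti-H3K9me1 antibody.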
BAZ2B inh – qHTS Assay for Inhibitors of BAZ2B; Bromodomain adjacent to zinc finger domain protein 2B (Homo sapiens), Q9UIF8; AlphaScreen BAZ2B-H3K14Ac peptide displacement; 360,000 tested, 4.4% active; Potency, µM (highest dose often 114 µM), for inactives: at the top dose activity change, negative = inhibition, usual class: inhibitors; further: potency means the concentration at half of the fitted maximal effect; on the % scale 0 is the no-effect control and ±100 the full control effect; nearly all actives have a fitted effect of over 60% in size
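Protein-peptide AlphaScreen: BAZ2B 50 nM, b-H3K14Ac 50 nM, 1x PBS pH 7.4 + 0.01% Tween-20. Preincubation 30 min RT; cpd 30 min RT (top 110 uM); beads 20 min RT, light-protected.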
JMJD2A Tudor inh – qHTS Assay for Inhibitors of JMJD2A-Tudor Domain; 390,000 tested, 4.4% active; AlphaScreen JMJD2A-Tudor / H3K4me3 peptide binding; Lysine-specific demethylase 4A (Homo sapiens), O75164; Potency, µM (top dose mostly 114 µM), without a hit: at the highest dose activity change, negative = inhibition, actives largely listed as inhibitors; AID 504339, 2011; further: potency means the concentration at half of the fitted maximal effect; on the % scale 0 is the no-effect control and ±100 the full control effect; nearly all actives have a fitted effect of over 50% in size
PI5P4K alpha inh – qHTS for Inhibitors of phosphatidylinositol 5-phosphate 4-kinase (PI5P4K); PI5P4Kalpha enzyme, ADP-Glo luminescence, 60 min; hits give low values; max response, %; 330,000 tested, 1.2% active; AID 652105, 2013; active means max response of -50% or lower; inconclusive means between -30% and -50%; inactive means -30% or higher; further: value at the top dose of about 77 µM; on the % scale 0 is the no-effect control and ±100 the full control effect
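ADP-Glo luminescence end-point read after a 60 min room-temperature kinase reaction of PI5P4Kalpha plus substrate, initiated with ATP at 5 microM final. Buffer: 0.038 M HEPES pH 7.4, EGTA, 0.1% CHAPS, 5% DMSO.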
HP1b binding inh – HTS for Inhibitors of HP1-beta Chromodomain Interactions with Methylated Histone Tails | 390,000 tested, 0.56% active | Potency, µM (doses to about 114 µM), without a hit: at the top dose activity change, negative = inhibition, most hits filed as inhibitors | AlphaScreen HP1-beta / biotin-H3K9me3 peptide binding | Chromobox protein homolog 1 (Homo sapiens), P83916; further: potency means the concentration at half of the fitted maximal effect; nearly all actives have a fitted effect of over 70% in size
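HP1-beta protein (50 nM final) preincubated 30 min at room temperature with biotinylated H3(1-18)K9me3 peptide (50 nM) in PBS pH 7.4, 0.01% Tween-20, then compound added for 30 min. AlphaScreen streptavidin donor/nickel chelate acceptor beads (10 ug/mL final), 30 min dark, luminescence read.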
The depositor's hits bear a star; [ ] = another dose, or the depositor's remark. Unless noted, the call rests on the fitted dose curve; in most records, active means well fitted inhibition curve with a large enough effect; inconclusive means small, poorly fitted or top-dose-only effect; inactive means no such curve, though single readings can be large or run the other way.

Screening O=C(Nc1ccccc1C(=O)OCc1cc(=O)n2ccsc2n1)c1cccc(F)c1 returned G9a inh 1.7%[59 µM], BAZ2B inh -7.4%, JMJD2A Tudor inh -18.5% and HP1b binding inh 36.3%.
For CCC(CO)Oc1cc(NCc2ccccc2)c2ncn(C(C)C)c2c1 (stereo not given) the results were L3MBTL1 inh -25.0%, JMJD2A Tudor inh inconclusive, PI5P4K alpha inh -1.2 and HP1b binding inh 13.6%.
O=C(Nc1cc(S(=O)(=O)N2CCOCC2)ccc1N1CCCCC1)c1cc(-c2ccccn2)nc2ccccc12 was read as L3MBTL1 inh -1.2%, G9a inh 2.82µM*, BAZ2B inh -31.3%, JMJD2A Tudor inh 79.4µM*, PI5P4K alpha inh inconclusive and HP1b binding inh inconclusive.
`C/C(=N\Nc1ccc(Cl)c(C(=O)O)c1)c1cccc2ccccc12` gave G9a inh 10µM*, BAZ2B inh inconclusive, JMJD2A Tudor inh 56.2µM*, PI5P4K alpha inh -29.6 and HP1b binding inh 79.4µM*.
O=C(c1csnn1)N1CCC2(CC1)CN(c1ccccn1)C2 was read as G9a inh -1.2%[12.7 µM].
Screening CC(=O)N1CCc2cc(S(=O)(=O)CCC(=O)Nc3ccc(C)cc3Br)ccc21 returned G9a inh inconclusive, JMJD2A Tudor inh -7.7% and HP1b binding inh 31.0%.
C=CCSc1nc2c(c(=O)[nH]c(=O)n2C)n1C/C=C(/C)Cl was read as L3MBTL1 inh 0.7%, G9a inh 15.9%[59 µM], BAZ2B inh 11.4%, JMJD2A Tudor inh -5.5%[57.1 µM], PI5P4K alpha inh -3.2 and HP1b binding inh 56.8%.
COc1ccccc1N1CC=C(c2cccc([N+](=O)[O-])c2)NC1=O was read as L3MBTL1 inh -10.1%, G9a inh 39.8µM*, BAZ2B inh -20.2%, JMJD2A Tudor inh -13.7%, PI5P4K alpha inh -8.1 and HP1b binding inh 35.1%.
For O=C(Cc1c(F)cccc1Cl)Nc1cc(S(=O)(=O)N2CCOCC2)ccc1N1CCOCC1 the results were L3MBTL1 inh -7.7%, G9a inh 50.1µM*, BAZ2B inh -5.9%, JMJD2A Tudor inh -19.3%, PI5P4K alpha inh -1.8 and HP1b binding inh 32.9%.
Screening CCOC(=O)C1CCCN(Cc2cc(OC)c(O)c(OC)c2)C1 (stereo not given) returned L3MBTL1 inh 2.9%, G9a inh inconclusive, BAZ2B inh inconclusive, JMJD2A Tudor inh 2.24µM* and HP1b binding inh -53.7%.
Screening Cc1ccc(C2/C(=C(\O)c3ccc4c(c3)OCCO4)C(=O)C(=O)N2Cc2cccnc2)cc1 (stereo not given) returned G9a inh 56.2µM*, BAZ2B inh -19.8%[57.1 µM], JMJD2A Tudor inh -30.1%, PI5P4K alpha inh -4.4 and HP1b binding inh 27.5%.
Screening CCCCN1CCc2nc(N3CCN(C)CC3)ncc2C1 returned G9a inh inconclusive, BAZ2B inh -35.4%, JMJD2A Tudor inh -7.9% and HP1b binding inh 45.7%.
CCC(CO)Oc1cc(NCc2ccc(O)cc2)c2ncn(C(C)C)c2c1 (stereo not given) was read as L3MBTL1 inh -4.9%, JMJD2A Tudor inh inconclusive, PI5P4K alpha inh -4.3 and HP1b binding inh 10.2%.
